Test results: PMC4336329 (PLoS ONE, 2015)
The campaign covered roughly 310,000 compounds. About 14,000 (4.5%) showed an effect of 50% or more. The effect is printed as a negative number. This excerpt belongs to a sample that is enriched for strong results.

Target: human ether-à-go-go-related gene (hERG) potassium channel (human, UniProt Q12809)
Assay: primary screen, population patch clamp on CHO cells stably expressing hERG; higher = less effect of the substance
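Also: peak tail current of the secondary pulse compared with the same well before compound.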

Chain of human ether-à-go-go-related gene (hERG) potassium channel (Q12809 whole entry, looked up): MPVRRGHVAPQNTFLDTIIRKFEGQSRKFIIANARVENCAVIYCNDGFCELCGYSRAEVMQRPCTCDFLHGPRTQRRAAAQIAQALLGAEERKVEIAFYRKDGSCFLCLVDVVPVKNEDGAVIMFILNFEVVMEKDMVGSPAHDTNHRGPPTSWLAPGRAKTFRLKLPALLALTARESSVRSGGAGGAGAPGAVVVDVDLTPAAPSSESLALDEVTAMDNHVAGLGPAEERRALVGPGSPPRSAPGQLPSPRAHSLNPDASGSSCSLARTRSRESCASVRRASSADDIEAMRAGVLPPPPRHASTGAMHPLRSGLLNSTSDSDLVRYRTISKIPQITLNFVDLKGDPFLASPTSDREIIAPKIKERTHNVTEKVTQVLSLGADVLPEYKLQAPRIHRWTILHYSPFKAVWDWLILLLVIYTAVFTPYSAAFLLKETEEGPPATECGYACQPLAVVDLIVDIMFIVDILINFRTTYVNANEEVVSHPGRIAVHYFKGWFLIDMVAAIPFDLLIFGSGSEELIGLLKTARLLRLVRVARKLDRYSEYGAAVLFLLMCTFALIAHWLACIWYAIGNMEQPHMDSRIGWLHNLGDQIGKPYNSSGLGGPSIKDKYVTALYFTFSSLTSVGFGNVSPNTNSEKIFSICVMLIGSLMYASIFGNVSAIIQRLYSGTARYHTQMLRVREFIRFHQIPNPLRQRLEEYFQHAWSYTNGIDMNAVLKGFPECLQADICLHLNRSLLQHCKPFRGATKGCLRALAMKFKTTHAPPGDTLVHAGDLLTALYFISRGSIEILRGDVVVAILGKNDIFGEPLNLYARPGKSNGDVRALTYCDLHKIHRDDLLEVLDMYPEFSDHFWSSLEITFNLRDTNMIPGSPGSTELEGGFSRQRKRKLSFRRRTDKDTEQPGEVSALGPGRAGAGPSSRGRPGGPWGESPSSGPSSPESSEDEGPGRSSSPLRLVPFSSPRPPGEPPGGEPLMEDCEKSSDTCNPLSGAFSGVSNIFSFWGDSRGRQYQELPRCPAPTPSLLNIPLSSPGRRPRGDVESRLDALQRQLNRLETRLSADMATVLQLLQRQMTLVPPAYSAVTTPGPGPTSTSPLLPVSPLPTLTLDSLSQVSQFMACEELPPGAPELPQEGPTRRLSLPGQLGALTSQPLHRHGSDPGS

Row | SMILES | hERG current change (%, negative = inhibition) at 10uM [%]
1 | COc1ccc(CNCC(O)(c2ccc(Cl)cc2)c2ccc(Cl)cc2)cc1 | -12
2 | Cc1ccc(-c2ccc(=O)n(CCC(=O)N3CCN(c4ccccc4)CC3)n2)cc1 | -49.1
3 | O=C(CSc1nnc(Cn2c(=O)sc3ccccc32)n1-c1ccccc1)N1CCCCCC1 | -12.5
4 | O=C(CCn1cnnn1)Nc1cccc(F)c1 | 21.3
5 | O=c1c2ccccc2nc(-c2ccc(-c3ccccc3)cc2)n1-c1ccncc1 | -42.9
6 | CCCCc1ncc(CN2CCN(Cc3ccc(C)cc3)C(CCO)C2)[nH]1 (stereo not drawn) | -57.9
7 | C(#CCN1CCOCC1)COCc1ccccc1.Cl | 11.1
8 | N#Cc1ccc(CN2CCN(C(=O)c3cn(Cc4ccccc4)nc3-c3cccnc3)CC2)cc1 | -72.9
9 | Cc1cccc(OCC(O)Cn2ccnc2C)c1 (stereo not drawn) | -9.12
10 | CC1(C(=O)N2CCN(c3ccc([N+](=O)[O-])cc3)CC2)CC1(Cl)Cl (stereo not drawn) | -72.7
11 | CC(C)(C)C(=O)Nc1nc2c(s1)CN(Cc1ccccc1)CC2 | 14.2
12 | COc1cccc2cc(C(=O)NCc3ccccc3Cl)c(=O)oc12 | 6.78
13 | Cc1cc(Cl)ccc1OCC(=O)N1CCCN(C(=O)COc2ccc(Cl)cc2C)CC1 | -58.5
14 | CN(C)CCCN(C(=O)COc1ccccc1)c1nc2cc3c(cc2s1)OCO3.Cl | -65.4
15 | O=C(Nc1ccccc1N1CCCC1)c1cc(S(=O)(=O)N2CCOCC2)ccc1Cl | -34.5
16 | Cc1cc(C)nc(/N=C(\N)Nc2ccc(OCCC(C)C)cc2)n1 | -71.8
17 | c1ccc(OCCCn2ccnc2)cc1 | 16.3
18 | Fc1ccc(CSc2nnc3ccc(-c4ccncc4)nn23)cc1 | -70.1
19 | COc1ccc2c(c1)[nH]c1c(Cl)ncnc12 | 3.14
20 | COc1ccc(/C=N/NC(=O)c2ccco2)cc1Cn1nc(C)cc1C | -2.47
21 | CCC1(CC)NC(=O)N(CC(=O)N2CCN(S(=O)(=O)c3cccc(F)c3)CC2)C1=O | 7.12
22 | COc1ccc(/C=N/NC(=O)c2ccccc2)cc1OS(=O)(=O)c1ccccc1 | -3.53

Row | SMILES | hERG current change (%, negative = inhibition) at 10uM [%]
23 | O=C(c1cccnc1)N1CCN(c2c(Cl)cccc2[N+](=O)[O-])CC1 | -46
24 | COCCNS(=O)(=O)c1cc(C(=O)O)ccc1OC | 15.9
25 | CC(=O)c1ccccc1NC(=O)C1CCCN(C(=O)c2ccc(Cl)cc2)C1 (stereo not drawn) | -25.6
26 | COc1ccc(N(C(C)=O)C2C=CS(=O)(=O)C2)c(OC)c1 (stereo not drawn) | 9.14
27 | CC1CCN(S(=O)(=O)N2CCC(C(=O)NCCc3ccccc3)CC2)CC1 | 2.8
28 | Cl.O=C(c1ccco1)N1CCN(C(c2ccc(F)cc2)c2nnnn2Cc2cccs2)CC1 (stereo not drawn) | -57
29 | Cc1cc(C)cc(NC(=O)CSc2nc3c(c(=O)n2C)SC(C)C3)c1 (stereo not drawn) | 3.64
30 | Cc1cc(N2CCN(C(=O)c3ccco3)CC2)c2ccccc2n1 | -71.8
31 | NC(=O)CSc1nnnn1-c1ccccc1Cl | 6.07
32 | CCOC(=O)C1CCN(c2nc(-c3ccc(Br)cc3)nc3ccccc23)CC1 | -1.89
33 | Cn1c(=O)c2c(nc(N3CCCC3)n2C)n(C)c1=O | 10
34 | COc1ccc(CCNC(=S)Nc2ccc(S(=O)(=O)Nc3ncccn3)cc2)cc1OC | 21.2
35 | O=C(NCCc1ccc(F)cc1)c1cccs1 | 10.4
36 | Cn1ccnc1SCC(=O)Nc1nc2c(F)c(F)c(F)cc2s1 | 11.3
37 | Cc1cc(Cl)c2oc(C(=O)N3CCN(C(=O)c4ccco4)CC3)c(C)c2c1 | -53.9
38 | Cc1ccc(NC(=O)Cn2nnc3ccccc32)cc1 | 12.1
39 | Cc1ccc(-c2cc(=O)c3ccccc3[nH]2)cc1 | 13.6
40 | COc1ccccc1OCCOCCOc1c(C)cc(C)cc1Br | 8.26
41 | COc1ccc(NC(=O)C2C3C=CC4(O3)C2C(=O)N(CCN2CCCCC2)C4C(=O)NC2CCCCC2)cc1 (stereo not drawn) | 9.9
42 | Cc1nc2ccccc2c(-c2ccccc2)c1C(=O)c1ccccc1 | 0.392
43 | Cc1ccc(CN2CCN(CCC(C)C)C(CCO)C2)s1 (stereo not drawn) | -29.5
44 | FC(F)(F)c1ccc2c(c1)nnn2C1CCN(Cc2nnnn2Cc2ccccc2)CC1 | -50.9

Row | SMILES | hERG current change (%, negative = inhibition) at 10uM [%]
45 | CCN(CC)S(=O)(=O)c1cccc(-c2nnc(SCC#N)n2Cc2ccccc2)c1 | -25.5
46 | COC1CCN(C(=O)CC2C(=O)NCCN2CC2CCCCC2)CC1 (stereo not drawn) | 13.3
47 | COc1ccc2c(c1OC)C(=O)OC2C1c2c(cc3c(c2OC)OCO3)CCN1C (stereo not drawn) | -1.42
48 | CCOCCCN(C(=O)c1snc(C(N)=O)c1N)C(C(=O)NCCC(C)C)c1ccc(Cl)cc1 (stereo not drawn) | -68.1
49 | Cc1cccc(Nc2nc3c(c(=O)n(C)c(=O)n3C)n2CC(O)CO)c1 (stereo not drawn) | -0.943
50 | COc1cccc(NC(=O)CN(C)C(=O)c2ccc3ccccc3c2)c1 | 1.99
51 | O=C(CN1C(=O)NC2(CCc3ccccc32)C1=O)NCC(=O)Nc1ccc(F)cc1 (stereo not drawn) | 1.09
52 | CCN(CC)c1nc(N2CCOCC2)nc2ccccc12.Cl | -48.3
53 | O=C(Cc1cccc2ccccc12)Nc1ccc2c(c1)C(=O)NC2=O | 9.52
54 | O=S(=O)(Nc1nc2cc3c(cc2nc1Cl)OCCO3)c1ccccc1 | -15.5
55 | COc1ccc(C(c2nnnn2C2CCCCC2)N2CCN(C)CC2)c(OC)c1 (stereo not drawn) | -4.87
56 | CCO[C@@H]1OC(C(=O)O)=C[C@H](C)[C@H]1CCCO | 20.7
57 | CC(C)CCn1nnnc1C(c1ccc(F)cc1)N1CCC(C(N)=O)CC1 (stereo not drawn) | -21.4
58 | COc1ccc(C(C)C)cc1S(=O)(=O)N1CCC(C(=O)NCc2cccnc2)CC1 | -5.48
59 | CCOc1ccc(NC(=O)NCc2ccc3c(c2)OCO3)cc1 | 9.08
60 | COc1ccc(-n2c(C)c(C)c3c(NCCN(C)C)ncnc32)cc1 | -32.4
61 | COc1ccc(CNCC(O)(c2ccccc2)c2ccccc2)cc1 | -64
62 | CC(=O)C1C(c2ccc3ncccc3c2)NC(=O)NC1(O)C(F)(F)F (stereo not drawn) | 10.9
63 | O=C(CCn1c(SCC(=O)NCc2ccco2)nc2ccccc2c1=O)NCCc1ccccc1 | -34.5
64 | COc1cc(/C=N/N2CCN(c3ccccc3OC)CC2)ccc1OC(C)=O | 17.2
65 | CCCCP(=O)(CCCC)Cc1ccccc1 | 15.3
66 | N#CCOC(=O)c1c2c(nc3ccccc13)CCC2 | -23.1

Row | SMILES | hERG current change (%, negative = inhibition) at 10uM [%]
67 | N#Cc1ccccc1N1CCN(C(=O)c2ccc(NC(=O)c3ccc(Br)o3)cc2)CC1 | -18.9
68 | Cc1c(Cl)ccc2c(C(=O)O)cc(-c3ccccc3)nc12 | -1.96
69 | O=C(COc1cccc2cccnc12)Nc1ccccc1N1CCOCC1 | -37.7
70 | COc1ccc(NC(=S)N2c3ccccc3CC2C)cc1OC (stereo not drawn) | -5.96
71 | COc1ccc(NC(=O)c2ccccn2)cc1OC | 3.32
72 | COc1ccc2nc(NC(=O)C3COc4ccccc4O3)sc2c1 (stereo not drawn) | 0.282
73 | CCOC(=O)c1[nH]c2ccc(F)cc2c1NC(=O)CCN1CCOCC1 | 3.03
74 | CC(C)(C)C(=O)N1CCN(c2ccc(Cl)cc2[N+](=O)[O-])CC1 | -39.3
75 | CC1Cc2ccccc2N1C(=O)COC(=O)CNC(=O)c1ccc(Br)o1 (stereo not drawn) | -60.2
76 | COc1ccc(-c2ccc(C#N)c(SCC(=O)Nc3sc4c(c3C#N)CCC4)n2)cc1OC | 10.3
77 | COc1ccc(CN(C)C(=O)c2ccc3c(=O)n4c(nc3c2)CCC4)cc1 | 13.7
78 | O=C(N/N=C/c1cc([N+](=O)[O-])ccc1O)C1CC1 | 9.47
79 | CCn1cc(C(=O)O)c(=O)c2cc(F)c(N/N=C/c3ccccc3)cc21 | -27.2
80 | O=C(c1cccnc1)N1CCN(c2ccccc2Cl)CC1 | -18.5
81 | CCOC(=O)N1CCN(c2c(N3CCN(c4ccc(F)cc4)CC3)c(=O)c2=O)CC1 | -73.4
82 | COc1cc(SC)ccc1C(=O)N1CCN(Cc2ccc3c(c2)OCO3)CC1 | -34.3
83 | Cc1cc(C)c(NC(=O)C2CCCN2CCOC(=O)c2cccc([N+](=O)[O-])c2)c(C)c1.Cl (stereo not drawn) | -63.2
84 | CCCCN1C2CCCC1CC(NC(=O)c1cccc(OC)c1)C2 (stereo not drawn) | -19.3
85 | CC(C)C(NS(=O)(=O)/C=C/c1ccccc1)C(=O)NCc1ccc(F)cc1 (stereo not drawn) | 25.3
86 | CCOC(=O)C1(CCOc2ccccc2)CCN(Cc2cc(OC)cc(OC)c2)CC1 | -79.8
87 | O=C(NC1CCCCC1)C(c1ccc(F)cc1)N(C(=O)c1csnn1)C1CC1 (stereo not drawn) | 13.2
